± gives the standard deviation of the averaged measurements.
How the values were obtained:
Test in all cases: promoter activity interaction Z-score (Lux/OD deviation from empty-vector control); higher = stronger promoter induction by the compound
[1] = tested on: E. coli BW25113 acrABp lux reporter
In short: (§1)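 E. coli BW25113 (wild type or marA, soxS or rob deletion) carrying low-copy luxCDABE promoter reporters grew in 40 µl LB Lennox in 384-well plates at 37°C. Each compound was tested at four 1:2 dilutions in biological duplicates. OD600 and luminescence were read every 30 min for 12 h. Areas were taken over 0–8 h (wild type) or 1–9 h (mutants), and wells below 10% of median growth area were removed. The score is the Z-transformed residual of growth-normalised luminescence fitted against the empty-vector control.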

[2] = tested on: E. coli BW25113 micFp lux reporter
In short: as §1

[3] = tested on: E. coli BW25113 ompFp lux reporter
In short: as §1

[4] = tested on: E. coli BW25113 robp lux reporter
In short: as §1

[5] = tested on: E. coli BW25113 soxSp lux reporter
In short: as §1

[6] = tested on: E. coli BW25113 tolCp lux reporter
In short: as §1

[7] = 0.62 µg/ml, genetic background: wild type
[8] = 0.62 µg/ml, genetic background: ΔmarA
[9] = 0.62 µg/ml, genetic background: Δrob
[10] = 0.62 µg/ml, genetic background: ΔsoxS
[11] = 1.2 µg/ml, genetic background: wild type
[12] = 1.2 µg/ml, genetic background: ΔmarA
[13] = 1.2 µg/ml, genetic background: Δrob
[14] = 1.2 µg/ml, genetic background: ΔsoxS
[15] = 2.5 µg/ml, genetic background: wild type
[16] = 2.5 µg/ml, genetic background: ΔmarA
[17] = 2.5 µg/ml, genetic background: Δrob
[18] = 2.5 µg/ml, genetic background: ΔsoxS
[19] = 5 µg/ml, genetic background: wild type
[20] = 5 µg/ml, genetic background: ΔmarA
[21] = 5 µg/ml, genetic background: Δrob
[22] = 5 µg/ml, genetic background: ΔsoxS

CN[C@@H]1[C@H](O)[C@H](NC)[C@H]2O[C@@]3(O)C(=O)C[C@@H](C)O[C@H]3O[C@@H]2[C@H]1O [Spectinomycin]
promoter activity interaction Z-score [1, 7]: -0.0967 ± 0.053
promoter activity interaction Z-score [1, 8]: 0.63 ± 1.1
promoter activity interaction Z-score [1, 9]: -0.155 ± 0.22
promoter activity interaction Z-score [1, 10]: -0.229 ± 0.36
promoter activity interaction Z-score [1, 11]: 0.0581 ± 0.015
promoter activity interaction Z-score [1, 12]: 1.75 ± 0.53
promoter activity interaction Z-score [1, 13]: -0.245 ± 0.14
promoter activity interaction Z-score [1, 14]: 0.468 ± 0.31
promoter activity interaction Z-score [1, 15]: -0.0145 ± 0.16
promoter activity interaction Z-score [1, 16]: 0.746 ± 1
promoter activity interaction Z-score [1, 17]: -0.204 ± 0.38
promoter activity interaction Z-score [1, 18]: -0.222 ± 0.034
promoter activity interaction Z-score [1, 19]: 0.0345 ± 0.34
promoter activity interaction Z-score [1, 20]: 1.39 ± 0.42
promoter activity interaction Z-score [1, 21]: 0.0966 ± 0.39
promoter activity interaction Z-score [1, 22]: 0.99 ± 0.69
promoter activity interaction Z-score [2, 7]: 0.0396 ± 0.21
promoter activity interaction Z-score [2, 8]: 0.0233 ± 0.13
promoter activity interaction Z-score [2, 9]: 0.0237 ± 0.29
promoter activity interaction Z-score [2, 10]: -0.0535 ± 0.0022
promoter activity interaction Z-score [2, 11]: 0.102 ± 0.093
promoter activity interaction Z-score [2, 12]: -0.0481 ± 0.051
promoter activity interaction Z-score [2, 13]: -0.00303 ± 0.08
promoter activity interaction Z-score [2, 14]: 0.208 ± 0.053
promoter activity interaction Z-score [2, 15]: 0.0906 ± 0.13
promoter activity interaction Z-score [2, 16]: 0.0124 ± 0.13
promoter activity interaction Z-score [2, 17]: -0.193 ± 0.016
promoter activity interaction Z-score [2, 18]: 0.131 ± 0.081
promoter activity interaction Z-score [2, 19]: 0.33 ± 0.19
promoter activity interaction Z-score [2, 20]: -0.0142 ± 0.091
promoter activity interaction Z-score [2, 21]: -0.115 ± 0.2
promoter activity interaction Z-score [2, 22]: 0.467 ± 0.33
promoter activity interaction Z-score [3, 7]: 0.543 ± 0.52
promoter activity interaction Z-score [3, 8]: 0.58 ± 0.32
promoter activity interaction Z-score [3, 9]: 0.8 ± 0.87
promoter activity interaction Z-score [3, 10]: 0.0444 ± 0.43
promoter activity interaction Z-score [3, 11]: 0.46 ± 0.84
promoter activity interaction Z-score [3, 12]: 0.92 ± 1.9
promoter activity interaction Z-score [3, 13]: 1.39 ± 1.6
promoter activity interaction Z-score [3, 14]: 0.446 ± 0.44
promoter activity interaction Z-score [3, 15]: 0.634 ± 0.23
promoter activity interaction Z-score [3, 16]: 0.0667 ± 0.36
promoter activity interaction Z-score [3, 17]: 0.00624 ± 0.23
promoter activity interaction Z-score [3, 18]: 0.0301 ± 0.019
promoter activity interaction Z-score [3, 19]: 1.76 ± 0.4
promoter activity interaction Z-score [3, 20]: 3.2 ± 2
promoter activity interaction Z-score [3, 21]: 1.79 ± 0.59
promoter activity interaction Z-score [3, 22]: 1.52 ± 0.2
promoter activity interaction Z-score [4, 7]: 0.57 ± 0.013
promoter activity interaction Z-score [4, 8]: 0.679 ± 0.25
promoter activity interaction Z-score [4, 9]: 0.28 ± 0.54
promoter activity interaction Z-score [4, 10]: 0.0239 ± 0.071
promoter activity interaction Z-score [4, 11]: 1.23 ± 0.055
promoter activity interaction Z-score [4, 12]: 1.12 ± 1
promoter activity interaction Z-score [4, 13]: 0.344 ± 1.1
promoter activity interaction Z-score [4, 14]: 0.459 ± 0.35
promoter activity interaction Z-score [4, 15]: 1.05 ± 0.45
promoter activity interaction Z-score [4, 16]: -0.18 ± 0.022
promoter activity interaction Z-score [4, 17]: -0.207 ± 0.35
promoter activity interaction Z-score [4, 18]: -0.519 ± 0.17
promoter activity interaction Z-score [4, 19]: 1.2 ± 0.5
promoter activity interaction Z-score [4, 20]: 1.72 ± 1.6
promoter activity interaction Z-score [4, 21]: 0.387 ± 0.033
promoter activity interaction Z-score [4, 22]: 0.464 ± 0.086
promoter activity interaction Z-score [5, 7]: -0.101 ± 0.17
promoter activity interaction Z-score [5, 8]: -0.203 ± 0.0084
promoter activity interaction Z-score [5, 9]: -0.117 ± 0.15
promoter activity interaction Z-score [5, 10]: -0.425 ± 0.2
promoter activity interaction Z-score [5, 11]: -0.0613 ± 0.16
promoter activity interaction Z-score [5, 12]: -0.366 ± 0.011
promoter activity interaction Z-score [5, 13]: -0.175 ± 0.039
promoter activity interaction Z-score [5, 14]: -0.141 ± 0.26
promoter activity interaction Z-score [5, 15]: -0.0221 ± 0.0045
promoter activity interaction Z-score [5, 16]: -0.26 ± 0.096
promoter activity interaction Z-score [5, 17]: -0.323 ± 0.11
promoter activity interaction Z-score [5, 18]: -0.283 ± 0.26
promoter activity interaction Z-score [5, 19]: 0.172 ± 0.16
promoter activity interaction Z-score [5, 20]: -0.231 ± 0.12
promoter activity interaction Z-score [5, 21]: -0.25 ± 0.12
promoter activity interaction Z-score [5, 22]: -0.213 ± 0.14
promoter activity interaction Z-score [6, 7]: 0.361 ± 0.53
promoter activity interaction Z-score [6, 8]: 0.711 ± 0.34
promoter activity interaction Z-score [6, 9]: 0.221 ± 0.16
promoter activity interaction Z-score [6, 10]: -0.376 ± 0.49
promoter activity interaction Z-score [6, 11]: -0.382 ± 0.52
promoter activity interaction Z-score [6, 12]: -0.763 ± 0.28
promoter activity interaction Z-score [6, 13]: -0.313 ± 0.84
promoter activity interaction Z-score [6, 14]: 0.357 ± 0.55
promoter activity interaction Z-score [6, 15]: -0.207 ± 0.26
promoter activity interaction Z-score [6, 16]: -0.0988 ± 1.2
promoter activity interaction Z-score [6, 17]: -0.56 ± 0.75
promoter activity interaction Z-score [6, 18]: 0.223 ± 0.16
promoter activity interaction Z-score [6, 19]: 0.269 ± 0.23
promoter activity interaction Z-score [6, 20]: -0.244 ± 0.4
promoter activity interaction Z-score [6, 21]: -0.307 ± 0.99
promoter activity interaction Z-score [6, 22]: 0.299 ± 0.054
